This is a sample that favours compounds with a hit; in the whole collection about 0.71% have one here.
GALK inh: inhibitors of human galactokinase; Purified GALK, Kinase-Glo residual ATP luminescence; Potency, µM (series often up to 57.5 µM), without a hit: at the top dose activity change, negative = inhibition, usual class: inhibitors; 0.007% of 270,000 active; also: potency is read from the fitted curve at half-maximal effect
Target sequence (P51570 whole entry, looked up): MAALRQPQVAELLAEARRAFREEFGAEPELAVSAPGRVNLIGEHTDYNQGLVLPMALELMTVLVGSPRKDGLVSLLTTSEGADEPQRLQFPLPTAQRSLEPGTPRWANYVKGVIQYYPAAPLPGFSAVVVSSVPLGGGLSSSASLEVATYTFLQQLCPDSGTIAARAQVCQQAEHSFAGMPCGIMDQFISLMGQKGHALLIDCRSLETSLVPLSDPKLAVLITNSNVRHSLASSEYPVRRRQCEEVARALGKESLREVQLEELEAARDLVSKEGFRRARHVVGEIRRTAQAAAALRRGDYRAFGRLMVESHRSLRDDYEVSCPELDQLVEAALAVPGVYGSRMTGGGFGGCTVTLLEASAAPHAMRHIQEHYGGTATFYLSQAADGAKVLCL
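Quantitative HTS: GALK 5 nM, ATP 35 uM, galactose 100 uM, 1 h room temperature, then luciferase-based ATP detection.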
USP1-UAF1 inh: USP1/UAF1 (human) deubiquitinase inhibition; 0.23% of 390,000 active; AID 743255; Potency, µM (doses to about 57.1 µM), for the others: at the highest dose activity change, negative = inhibition, actives largely listed as inhibitors; recombinant USP1/UAF1, Ub-Rhodamine cleavage fluorescence; O94782; also: potency is read from the fitted curve at half-maximal effect; nearly all actives have a fitted effect of over 60% in size
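USP1/UAF1 complex (1 nM) preincubated 15 min at room temperature with compound, then Ub-Rho substrate (150 nM final) added. Kinetic fluorescence at 480/540 nm over 6 reads at 60 s intervals; 50 mM HEPES pH 7.8, 0.5 mM EDTA, 0.1 mg/ml BSA, 1 mM TCEP, 0.01% Tween-20.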
USP2a block: inhibitors of human ubiquitin-specific protease USP2a; O75604; Potency, µM (titrated, usually from 38.3 µM), without a hit: at the top dose activity change, negative = inhibition, most hits filed as inhibitors; 0.01% of 330,000 active; AID 463254; USP2 core, Ub-CHOP2 coupled fluorogenic reporter, 485/531;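 also: potency is read from the fitted curve at half-maximal effect; plate controls were DMSO wells for no effect and full inhibition by NEM control for full effect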
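USP2 core (10nM final) preincubated 30min RT with compound in 20mM Tris-HCl pH 8.0, 2mM CaCl2, 2mM beta-mercaptoethanol, 0.05% CHAPS; 25nM Ub-CHOP2 plus 25nM reporter substrate added, fluorescence (Ex485/Em531) read after 60min.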
Eya2 inh: inhibitors of human Eya2 phosphatase activity; O00167; recombinant Eya2, OMFP fluorescence dephosphorylation (OMFP is methylfluorescein phosphate); Potency, µM (doses to about 76.9 µM), without a hit: at the highest dose activity, negative = inhibition, actives largely listed as inhibitors; 0.006% of 330,000 active; AID 488837; also: potency is read from the fitted curve at half-maximal effect
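Eya2 (0.2 uM) preincubated 10 min at ambient with compound, then OMFP substrate added at 50 uM; 10 min reaction in 50 mM HEPES pH 7.5, 50 mM NaCl, 5 uM MgCl2, 0.05% BSA, 1 mM DTT. Fluorescence read at Ex 485/Em 525 nm.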
PI4K2A block: blocks human PI4K2A kinase activity; Q9BTU6; purified PI4K2A, ADP-Glo luminescence, 1 h; hits give low values; activity change, negative = inhibition, % at 76.9 µM; 0.13% of 420,000 active; in the data active = activity change below about -50%; inconclusive = mostly about -30% to -49%;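 also: -100% = wells without enzyme as full effect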
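In this quantitative HTS, ADP production by PI4K2A was quantified luminescently after 1 h at ambient temperature; 100 microM adenosine served as plate-quality control.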
Coupling enz: inhibits coupling enzyme system, counter-screen for aldolase hits; coupling enzyme system counterscreen, AmpLite Red fluorescence; activity change, negative = inhibition, % at 58.2 µM, hits read low; 0.67% of 290,000 active; AID 2472; in the data active = activity change below about -30%
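Counterscreen of the coupled detection system alone, without aldolase: glyceraldehyde-3-phosphate coupling enzymes plus AmpLite Red readout. Compounds at 57.5 uM final, 10 min RT preincubation, 20 min RT reaction, fluorescence 525/598 nm.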
Numbers without * were called inactive; u = inconclusive; x = not tested or not shown. Unless noted, calls follow the shape of the dose curve; as a rule, active = well fitted curve in the direction sought with a large enough effect; inconclusive = small, poorly fitted or top-dose-only effect, or another doubt; inactive = no such curve, though single readings can be large; an effect the other way counts as inactive or inconclusive. Unless noted, % is scaled to controls: 0 for no effect and ±100 for the full control effect.

SMILES	GALK inh	USP1-UAF1 inh	USP2a block	Eya2 inh	PI4K2A block	Coupling enz
CCOc1ccc(NC(=S)Nc2ccc3nsnc3c2)cc1	-19%	28µM*	1%	3%	-25	-28
CCOC(=O)c1sc(/N=C/c2c(O)ccc3ccccc23)cc1C	1%	-17%	5%	-10%	-1	-34*
CC1COc2ccccc2C1=O (centres undefined)	x	x	x	x	x	4
CN(C)S(=O)(=O)c1ccc2c(c1)C(=O)c1cc(S(=O)(=O)N(C)C)ccc1CC2	x	x	-1%	-10%	1	x
O=c1c2ccccc2cnn1-c1nc2ccccc2[nH]1	24%	-14%	-1%	2%	-73*	-3
O=C(C1=C(c2ccccc2)C(=O)c2ccccc2C1=O)c1ccccc1	x	u	2%	-3%	-10	-62*
OCc1cn(Cc2ccc(O)c3ncccc23)cn1	x	x	1%	0%	x	x
Cc1ccc(Nc2ncnc(N)n2)cc1	0%	-10%	7%	-2%	-8	2
Cc1[nH][nH]c(=O)c1C(c1ccc(-c2ccccc2C(=O)O)o1)c1c(C)[nH][nH]c1=O	u	u	0%	11%	0	-47*
CCOc1ccc2nc(NC(=O)c3ccccc3)sc2c1	x	3%	x	x	-58*	x
Oc1ccc(NCc2ccccc2OCc2ccccc2Cl)cc1	x	32µM*	x	x	-28	x
CC(=O)C1(C(=O)NCc2ccccc2)CC(c2ccccn2)=NO1 (centres undefined)	x	x	x	x	-1	x
Cc1nc(C2COc3ccccc3O2)sc1C(=O)O (centres undefined)	2%	-6%	-1%	u	-63*	5
Cc1nn(-c2ccccn2)c2c1-c1nc(N3CCOCC3)ncc1CC2	-1%	7%	1%	21%	-16	-39*
CC1=CC(=Nc2c(C)n(C)n(-c3ccccc3)c2=O)C=CC1=O	-1%	x	11%	6%	x	-46*
Nc1ccc(N2CCOCC2)c2nonc12	3%	18µM*	2%	-7%	-60*	-48*
CCCN1C(=O)S/C(=C/c2ccc(N3CCOCC3)o2)C1=O	-2%	28µM*	u	2%	-4	-48*
O=C(c1ccc2nc(-c3ccco3)c(-c3ccco3)nc2c1)N1CCN(c2ccccc2)CC1	1%	-20%	2%	3%	-7	-40*
N=C(N)SCc1ncccc1O	-2%	-5%	4%	u	2	0
Cc1ccc(S(=O)(=O)NC2=C(N3CCN(Cc4ccccc4)CC3)C(=O)c3ccccc3C2=O)cc1	2%	-6%	-2%	-3%	2	-34*
CCOC(=O)c1cnc2ccc(OCC)cc2c1NCc1ccccc1	2%	-25%	-6%	-17%	-2	-44*
CCCCCC(=O)c1cc(CC(C(=O)OC)C(=O)OC)cc2cc(OC)c(OC)cc12	x	x	x	x	x	-1
O=C(O)c1ccc(NC2=C(N3CCOCC3)C(=O)c3ccccc3C2=O)cc1	1%	28µM*	4%	-4%	-23	-28
O=C(NC1(O)C(=O)c2ccccc2C1=O)c1ccccc1	u	18µM*	1%	7%	u	-25
CCNc1ccccc1CP(=O)(c1ccccc1)c1ccccc1O (centres undefined)	2%	u	8%	3%	-14	-58*
SMILES	GALK inh	USP1-UAF1 inh	USP2a block	Eya2 inh	PI4K2A block	Coupling enz
O=C(N/N=C/c1cccc([N+](=O)[O-])c1)c1ccccc1-n1cccc1	-1%	-19%	1%	-6%	-3	-38*
O=[N+]([O-])c1cc([N+](=O)[O-])c(N2CCOCC2)cc1NCc1ccccc1	-2%	-19%	-1%	-24%	0	2
C=CCNC(=S)NCc1ccccc1	x	-15%	-5%	-19%	5	-5
COc1ccc(C=C2CCc3ccccc3C2=O)cc1	x	x	x	x	-83*	x
COc1ccc(CCNC(=O)c2ccc3nc(-c4ccco4)c(-c4ccco4)nc3c2)cc1OC	-2%	-16%	-13%	-19%	u	-33*
COc1ccc(-n2ccc(-c3nn(-c4cccc(C(F)(F)F)c4)ccc3=O)n2)cc1	-1%	-15%	-1%	-24%	6	-7
CCC(=C(CC)c1ccc(O)cc1)c1ccc(O)cc1	x	x	x	x	x	1
COc1ccc(/C=N/NC2=NS(=O)(=O)c3ccccc32)cc1	9%	-24%	-7%	5%	-5	3
CCOC(=O)c1ccc(N2C(=O)c3[nH]nc(-c4ccc(OC)cc4)c3C2c2ccc(C)cc2)cc1 (centres undefined)	x	-27%	x	x	1	x
O=C1C2=C(S[C@@H]3O[C@H](CO)[C@@H](O)[C@H](O)[C@H]3O2)C(=O)c2ccccc21	x	x	x	x	x	-40*
O=C(Cn1nnc(-c2ccc(Cl)cc2)n1)NC1CCS(=O)(=O)C1 (centres undefined)	x	-30%	0%	4%	-2	x
c1ccc2oc(SCc3cn4ccsc4n3)nc2c1	4%	-4%	-4%	-8%	-12	3
CN(C)c1ccc(CC2C(=O)Nc3ccccc32)cc1 (centres undefined)	7%	-20%	0%	13%	-2	-39*
COC(=O)Cc1cc(=O)n2[nH]c(C(F)(F)F)nc2n1	-1%	-23%	2%	14%	-12	-34*
O=C(CN1C(=O)C2CC=C(Cl)CC2C1=O)N1CCOCC1 (centres undefined)	-1%	-15%	0%	-12%	-7	-36*
O=C(CS(=O)c1ccc(C(F)(F)F)cc1[N+](=O)[O-])Oc1ccccc1 (centres undefined)	0%	-16%	1%	-36%	8	-39*
O=C(O)C1CCC1	x	x	x	x	2	x

Screens as filed in PubChem BioAssay.
